These results are taken from PubChem BioAssay AID624101 (Broad Institute, 2012).

Out of some 70,000 compounds screened, about 120 (0.17%) were called active. No stated cut-off is given here; in the data, active means inhibition above about 34%; inconclusive means no clear call, values can overlap the other calls; inactive means below about 11%. What follows is part of a selection rich in actives, with near analogues and random picks from the rest.

Isocitrate dehydrogenase [NADP] cytoplasmic (Homo sapiens), sequence (O75874 whole entry R132H): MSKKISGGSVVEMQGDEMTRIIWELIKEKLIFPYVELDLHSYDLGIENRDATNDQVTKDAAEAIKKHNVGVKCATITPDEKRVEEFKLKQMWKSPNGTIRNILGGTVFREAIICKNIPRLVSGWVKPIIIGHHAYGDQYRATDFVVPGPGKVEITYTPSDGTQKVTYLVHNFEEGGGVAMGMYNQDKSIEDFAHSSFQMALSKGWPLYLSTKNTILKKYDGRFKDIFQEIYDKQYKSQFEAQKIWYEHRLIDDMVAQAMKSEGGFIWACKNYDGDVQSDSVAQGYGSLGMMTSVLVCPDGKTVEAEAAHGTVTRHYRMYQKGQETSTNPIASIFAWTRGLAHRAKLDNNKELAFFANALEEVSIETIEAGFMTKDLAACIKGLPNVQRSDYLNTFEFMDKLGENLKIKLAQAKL

This test addresses Isocitrate dehydrogenase [NADP] cytoplasmic (Homo sapiens) (UniProt O75874). As to the kind of experiment: PubChem AID 624101.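 Further: 0% = DMSO and 100% = no enzyme.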 The settings on record: IDH1 R132H reductase, diaphorase/resazurin fluorescence, 60 min; at 10 µM; active compounds read high. For orientation: The colour change of resazurin is a common sign of viable cells or microbes.
The inhibition is the change of the read-out against control, counted positive when it falls. Consider `O=C(C[C@@H]1CC[C@H](NC(=O)CN2CCOCC2)[C@@H](CO)O1)NCCc1ccccc1`, for which the inhibition is 0.1% (inactive).

Take `CC(=O)N(C)C[C@@H]1Oc2cc(-c3cncnc3)ccc2S(=O)(=O)N([C@@H](C)CO)C[C@H]1C`: the inhibition is 1.05% (inactive).

As for `Cc1ccc(S(=O)(=O)NCC[C@H]2CC[C@H](NC(=O)c3ccccn3)[C@@H](CO)O2)cc1`, the inhibition was -0.44% (inactive).

With `CCCc1cn(CC[C@@H]2CC[C@H](NS(=O)(=O)c3ccccc3Cl)[C@H](CO)O2)nn1`, the inhibition was -0.0115% (inactive).

For the compound `CO[C@@H]1CN(C)C(=O)c2ccc(NS(C)(=O)=O)cc2OC[C@@H](C)N(C(=O)C2CCOCC2)C[C@@H]1C`, the inhibition was -0.272% (inactive).

Regarding `C[C@@H]1CN([C@H](C)CO)C(=O)c2cc(Br)cnc2O[C@@H]1CN(C)C(=O)Nc1ccc(F)cc1`, the inhibition was 0.064% (inactive).

With `O=C(C[C@@H]1C[C@H]2c3cc(NC(=O)Nc4ccccc4F)ccc3O[C@H]2[C@@H](CO)O1)NC1CCCCC1`, the inhibition was -0.261% (inactive).

Consider `CN1CCN(C(=O)C[C@H]2C[C@H]3c4cc(NC(=O)Nc5ccccc5F)ccc4O[C@H]3[C@H](CO)O2)CC1`, for which the inhibition was -0.523% (inactive).

Regarding `CC(=O)N(C)C[C@H]1Oc2cc(-c3ccc(C)cc3)ccc2S(=O)(=O)N([C@@H](C)CO)C[C@@H]1C`, the inhibition is 5.52% (inactive).

For the compound `CCC(=O)N(C)C[C@@H]1Oc2cc(C#CC(C)(C)O)ccc2S(=O)(=O)N([C@@H](C)CO)C[C@@H]1C`, the inhibition is -1.91% (inactive).

For `CCCC#Cc1ccc2c(c1)O[C@@H](CN(C)CCC)[C@@H](C)CN([C@H](C)CO)S2(=O)=O`, the inhibition was -0.176% (inactive).

Turning to `CO[C@H]1CN(C)C(=O)c2cc(NS(C)(=O)=O)ccc2OC[C@H](C)N(C(=O)C2CCCC2)C[C@H]1C`, the inhibition was 0.272% (inactive).

For the compound `CN(C)C(=O)C[C@@H]1C=C[C@H](NC(=O)Nc2cccc(F)c2)[C@H](CO)O1`, the inhibition is 0.0155% (inactive).

Regarding `CCCC(=O)Nc1ccc2c(c1)OC[C@H](C)N(S(=O)(=O)c1cn(C)cn1)C[C@@H](C)[C@H](OC)CN(C)C2=O`, the inhibition is -0.504% (inactive).

As for `C[C@H]1CN([C@@H](C)CO)C(=O)c2cc(-c3ccccc3F)cnc2O[C@H]1CN(C)C(=O)C1CCOCC1`, the inhibition was 0.288% (inactive).

With `C[C@H](O)C#Cc1ccc2c(c1)O[C@H](CN(C)Cc1ccccn1)[C@H](C)CN([C@H](C)CO)S2(=O)=O`, the inhibition was 1.79% (inactive).

Turning to `CO[C@@H]1CN(C)C(=O)c2cc(NC(=O)C3CC3)ccc2OC[C@@H](C)N(Cc2ccc(F)cc2)C[C@@H]1C`, the inhibition is -0.084% (inactive).

For the compound `CO[C@H]1CN(C)C(=O)c2cc(NS(=O)(=O)c3ccccc3)ccc2OC[C@H](C)N(C(=O)NC(C)C)C[C@@H]1C`, the inhibition was 0.066% (inactive).

For the compound `O=C(N[C@H]1CC[C@@H](CCNS(=O)(=O)c2ccccc2)O[C@@H]1CO)c1cnccn1`, the inhibition is -0.078% (inactive).

For the compound `Cc1ccc(-c2cc(C(F)(F)F)n3nc(C(=O)NCCN4CCOCC4)c(Cl)c3n2)cc1`, the inhibition was -0.63% (inactive).

On to `C[C@@H]1CN([C@@H](C)CO)S(=O)(=O)c2ccc(C#CCC3CCCC3)cc2O[C@H]1CN(C)Cc1ccc(C(=O)O)cc1`, for which the inhibition was 0.74% (inactive).

Regarding `O=C(NCC[C@H]1CC[C@@H](NC(=O)C2CCCC2)[C@@H](CO)O1)c1cc(Cl)cc(Cl)c1`, the inhibition was -0.187% (inactive).

Consider `COCC(=O)Nc1ccc2c(c1)OC[C@H](C)N(C(=O)c1cnccn1)C[C@@H](C)[C@H](OC)CN(C)C2=O`, for which the inhibition was 0.439% (inactive).

Consider `CO[C@@H]1CN(C)C(=O)c2ccc(NS(=O)(=O)c3cccc(Cl)c3)cc2OC[C@H](C)NC[C@H]1C`, for which the inhibition was -0.827% (inactive).

Turning to `O=C(N[C@H]1CC[C@H](CCn2cc(C3(O)CCCC3)nn2)O[C@H]1CO)C1CC1`, the inhibition was -0.0085% (inactive).

With `O=C(C[C@@H]1C=C[C@H](NC(=O)c2ccc3c(c2)OCO3)[C@H](CO)O1)NCc1ccc(Oc2ccccc2)cc1`, the inhibition was -0.347% (inactive).

For `CO[C@H]1CN(C)C(=O)c2ccc(NC(=O)C3CC3)cc2OC[C@@H](C)N(C(=O)c2ccccn2)C[C@@H]1C`, the inhibition was 0.315% (inactive).

With `O=C(NCC[C@H]1CC[C@H](NC(=O)C2CC2)[C@@H](CO)O1)c1cc(Cl)cc(Cl)c1`, the inhibition was -0.0835% (inactive).

In the case of `CO[C@@H]1CN(C)C(=O)c2ccc(NC(=O)C3CCCC3)cc2OC[C@H](C)NC[C@@H]1C`, the inhibition is -0.326% (inactive).

For `O=C(C[C@H]1C=C[C@@H](NC(=O)Nc2cc(F)ccc2F)[C@@H](CO)O1)NCc1ccc2c(c1)OCO2`, the inhibition is -0.0695% (inactive).

In the case of `COc1ccc(-c2cnc3c(c2)C(=O)N([C@@H](C)CO)C[C@@H](C)[C@H](CN(C)C(=O)C2CCCCC2)O3)cc1`, the inhibition is -0.366% (inactive).

On to `CC(C)NC(=O)N[C@H]1CC[C@@H](CC(=O)NCc2ccc(Oc3ccccc3)cc2)O[C@@H]1CO`, for which the inhibition is -0.181% (inactive).

As to `O=C(N[C@H]1CC[C@@H](CCNS(=O)(=O)c2ccc(Cl)cc2)O[C@H]1CO)c1cccc(F)c1`, the inhibition is -0.0045% (inactive).

Take `O=C(C[C@H]1CC[C@@H](NC(=O)c2ccccc2)[C@@H](CO)O1)NCc1ccncn1`: the inhibition was -0.091% (inactive).

`O=C(C[C@@H]1C[C@@H]2c3cc(NC(=O)C4CCC4)ccc3O[C@@H]2[C@@H](CO)O1)NCc1ccccc1`: the inhibition is 0.171% (inactive).
